# Compound activity from PubChem.
# FGF22 binding = shifts melting point of recombinant human FGF22 | hit rate 1.5% among 340,000 | activity (Tm shift, normalised), % at 9.99 µM | recombinant FGF22 thermal shift, SYPRO orange fluorescence; percent of sucrose octasulfate shift, DMSO zero | AID 651658;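 active = mean Tm shift, scaled 0 neutral to 100 positive control, at about 1.3% or above, every replicate too, limit read from the data; inconclusive = no clear call, values can overlap the other calls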
# Target sequence (Q9HCT0 whole entry, looked up): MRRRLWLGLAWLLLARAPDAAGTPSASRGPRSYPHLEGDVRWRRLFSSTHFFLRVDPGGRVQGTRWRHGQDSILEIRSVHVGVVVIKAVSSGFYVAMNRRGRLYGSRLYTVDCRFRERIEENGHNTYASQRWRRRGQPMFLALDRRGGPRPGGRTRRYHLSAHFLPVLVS
# proKLK7 act = activators of human kallikrein-7 zymogen | P49862 | purified proKLK7, EDANS-DABCYL substrate fluorescence; 100% is mature enzyme control, 0% vehicle | activation, % at 7 µM | hit rate 0.9% among 370,000;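 active = activation above the mean of all tested compounds plus 3 SD, computed per campaign excluding outliers beyond control limits, cut at about 13% in these data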
# ADAM17 inh = inhibitors of human ADAM17 | recombinant ADAM17, EDANS/DABCYL FRET peptide cleavage | inhibition, % at 6.95 µM | hit rate 0.83% among 370,000;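 active = inhibition above the mean of compounds lying between control limits plus 3 SD, set per campaign, cut at about 8.5% in these data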
# rRNA inh HTS = inhibitors of bacterial rRNA selective over humanized ribosomes; E. coli WT GFP vs humanized-ribosome RFP mutants, fluorescence, 24 h; hits give low values; DMSO median 0, no signal -100; GFP signal change (wild-type ribosome), % (test concentration not listed); hit rate 1.6% among 350,000; AID 720706;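 active = significant combined selectivity score with lowered wild-type GFP, culture density cut under 30%, mutant RFP and density less affected; inactive = any of these conditions unmet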
# ADAM10 inh = inhibitors of human ADAM10; AID 720582; hit rate 0.62% among 370,000; recombinant ADAM10, EDANS/DABCYL FRET peptide cleavage, 3 h; inhibition, % at 7 µM; O14672;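 active = inhibition above a per-campaign cutoff equal to the mean of compounds falling between control-based bounds plus 3 SD, cut at about 20% in these data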
# Target sequence (O14672 214-748 limits assumed): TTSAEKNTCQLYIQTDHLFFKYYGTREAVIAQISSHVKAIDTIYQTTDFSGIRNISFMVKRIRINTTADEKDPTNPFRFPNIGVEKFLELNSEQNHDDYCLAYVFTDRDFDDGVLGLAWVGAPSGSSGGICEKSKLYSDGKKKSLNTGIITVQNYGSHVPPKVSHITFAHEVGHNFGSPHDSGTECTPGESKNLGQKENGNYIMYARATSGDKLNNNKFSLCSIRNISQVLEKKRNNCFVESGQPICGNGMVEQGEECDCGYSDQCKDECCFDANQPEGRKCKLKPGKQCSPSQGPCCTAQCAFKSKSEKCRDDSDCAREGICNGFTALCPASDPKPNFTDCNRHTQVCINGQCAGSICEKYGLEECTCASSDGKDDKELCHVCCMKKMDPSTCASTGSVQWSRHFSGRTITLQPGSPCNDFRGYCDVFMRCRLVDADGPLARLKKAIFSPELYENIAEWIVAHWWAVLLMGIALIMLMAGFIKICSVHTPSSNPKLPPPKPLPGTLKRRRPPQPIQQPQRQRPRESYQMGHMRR
# AID977621 = wild-type E. coli growth inhibition versus H69 humanized strain – H69 mutant RFP, wild-type GFP, cherry-pick, dose response. fluorescence, 24 h. 1,900 tested, under 10 active. activity change, negative = inhibition at 50 µM. shares compounds with rRNA inh HTS;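 active = Wild-type ribosome reporter drop at least double the humanized mutant ribosome reporter drop, growth loss under a set limit; inconclusive = no clear call, values can overlap the other calls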;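 also: wild-type GFP and H69 mutant RFP strains grown together 50/50 in each well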
# AID977628 = growth of wild-type and h24-humanized E. coli strains – h24 mutant RFP vs wild-type GFP, cherry-pick, dose response. shares compounds with rRNA inh HTS. E. coli WT GFP strain growth, fluorescence, 24 h. activity change, negative = inhibition at 50 µM. 1,900 tested, under 10 active. AID 977628;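 active = compound lowering the normal-ribosome reporter at least twice as much as the humanized-ribosome reporter, growth loss under a set limit; inconclusive = no clear call, values can overlap the other calls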;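 also: wild-type GFP and h24 humanized RFP strains co-cultured 1 to 1 per well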
# Hits are given with their value; . = inactive; ? = inconclusive; / = not tested or not shown. An excerpt weighted towards active compounds, which were near 3.8% of everything screened.
SMILES,FGF22 binding,proKLK7 act,ADAM17 inh,rRNA inh HTS,ADAM10 inh,AID977621,AID977628
O=C(CC1SC(=O)N(Cc2ccccc2Cl)C1=O)Nc1nccs1 (centres undefined),.,.,.,-21.7,.,.,.
O=C(c1cc2c(s1)-c1ccccc1OC2)N1CCN(c2ccccn2)CC1,/,.,.,.,.,/,/
C[C@@H]1CN([C@@H](C)CO)S(=O)(=O)c2ccc(C3=CCCCC3)cc2O[C@H]1CN(C)C(=O)c1ccc(F)cc1,.,/,/,.,/,/,/
CCCCn1c(=O)[nH]c(=O)c2c1nc(-c1ccccc1F)n2Cc1ccccc1,.,.,.,-25.9,.,.,?
O=C(C[C@H]1C=C[C@H](NC(=O)C2CC2)[C@@H](CO)O1)NCc1ccncc1,.,/,/,.,/,/,/
C[C@H](CO)N1C[C@H](C)[C@H](CN(C)C(=O)Nc2ccc3c(c2)OCO3)Oc2c(NC(=O)Nc3ccccc3)cccc2C1=O,.,/,/,-22.0,/,.,?
COc1ccc(C2CC(c3ccc4ccccc4c3)=NN2C(=O)CNC2CCCCC2)cc1 (centres undefined),.,.,.,.,.,/,/
C[C@@H]1CN([C@@H](C)CO)C(=O)c2cc(NC(=O)Nc3cccc4ccccc34)ccc2O[C@@H](C)CCCCO[C@@H]1CN(C)C,/,/,/,.,/,.,?
COc1cc(CCN(C(=O)c2cc3ccccc3[nH]2)C(c2ccccn2)c2nc3ccccc3[nH]2)cc(OC)c1 (centres undefined),.,.,.,-26.0,.,.,.
CC(C)[C@H](NC(=O)c1ccc([N+](=O)[O-])cc1Cl)C(=O)N1CCN(C/C=C/c2ccccc2)CC1,.,.,.,-20.6,.,/,?
CNC(=O)c1cc(C(=O)c2ccc(C(F)(F)F)cc2F)c[nH]1,.,.,.,-25.0,.,.,?
CCc1ccc2nc(SCC(=O)Nc3ccccc3N3CCOCC3)c(C#N)cc2c1,.,.,.,-29.6,.,.,.
O=C(Nc1ccccc1)N1C[C@@H]2[C@H](c3ccccc31)[C@@H](CO)N2Cc1ccc(F)cc1,.,/,/,.,/,/,/
CO[C@@H]1CN(C)C(=O)c2ccc(NC(=O)c3ccc4c(c3)OCO4)cc2OC[C@H](C)N(CC2CC2)C[C@@H]1C,.,/,/,.,/,/,/
Cc1ccc(-n2c(=O)c(C#N)cc3c(=O)n4ccccc4nc32)cc1,/,.,.,/,.,/,/
COc1ccc(NC(=O)NCCc2ccc(Cl)cc2)cc1OC,.,.,.,.,.,/,/
C[C@@H]1C(=O)NCCC=CC[C@H](C)Oc2ccccc2C(=O)N1C (mixture of isomers),/,/,/,.,/,/,/
COc1cccc(NC(=O)COC(=O)Cc2ccccc2[N+](=O)[O-])c1,.,.,.,-17.1,.,/,?
Cc1onc(-c2ccccc2Cl)c1C(=O)Nc1ccc(Cl)cn1,.,.,.,-22.4,.,.,.
O=C(CSc1nc(C2CC2)nc2ccccc12)Nc1ccccc1N1CCOCC1,.,.,.,-17.1,.,.,.
CC(C)CNc1nc(S(=O)(=O)c2ccccc2)c(Cl)s1,.,.,.,-40.0,.,?,.
C#CC(C)(C)NC(=O)c1ccc(-c2ccccc2F)cc1,.,.,.,-23.1,.,.,.
O=c1c2ccccc2nc(SCc2ccccc2)n1CC1CCCO1 (centres undefined),.,.,.,-21.5,.,.,.
CCCn1nnnc1NCc1ccccc1OCc1cccs1,.,.,.,-20.1,.,.,/
Cc1cc(C)nc(NS(=O)(=O)c2ccc(NC(=O)c3cc(-c4ccccc4)nc4ccccc34)cc2)n1,.,.,.,.,.,/,/
SMILES,FGF22 binding,proKLK7 act,ADAM17 inh,rRNA inh HTS,ADAM10 inh,AID977621,AID977628
O=C(O)CCCCCCCCc1cn(CC2CCCCC2)nn1,.,.,.,-21.3,.,?,/
C[C@@H]1CCCCO[C@@H](CN(C)C)[C@@H](C)CN([C@@H](C)CO)C(=O)c2cc(NC(=O)Nc3cccc4ccccc34)ccc2O1,.,/,/,.,/,.,?
O=CN1CCC(=O)N(Cc2ccccc2)c2ccccc21,/,.,.,/,.,/,/
C[C@@H]1CN([C@@H](C)CO)C(=O)c2cc(NC(=O)C3CC3)ccc2O[C@H]1CN(C)C(=O)Nc1ccc(C(F)(F)F)cc1,.,/,/,-28.9,/,.,.
COc1ccc(/C=C/C(=O)Nc2ccc(S(=O)(=O)Nc3onc(C)c3C)cc2)cc1OC,.,.,.,.,.,/,/
COC(=O)C1=C(C)NC(=O)NC1c1cn(-c2ccccc2)nc1-c1cccs1 (centres undefined),/,.,.,/,.,/,/
Cc1ccc2ccccc2c1C(O)c1ncc(-c2ccc(C(F)(F)F)cc2)[nH]1 (centres undefined),.,.,.,.,.,/,/
Fc1ccc(CN2CCN(c3ncnc4scc(-c5ccccc5)c34)CC2)cc1,.,.,.,.,.,/,/
N#Cc1ccc(C(=O)Nc2ccn(-c3ccccc3)n2)cc1,.,.,.,-14.3,.,.,/
COc1ccc(C2CC(=O)CCN2S(=O)(=O)c2ccc(C)cc2)cc1 (centres undefined),.,.,.,-21.8,.,.,?
Cc1noc(C)c1S(=O)(=O)Nc1cccc2c1O[C@H](CN(C)Cc1ccncc1)[C@H](C)CN([C@@H](C)CO)C2=O,.,/,/,.,/,/,/
O=C(NCc1ccccc1F)c1ccc(S(=O)(=O)Nc2cccc(C(F)(F)F)c2)cc1,/,.,.,/,.,/,/
CC(=O)/C(=N/Nc1ccc([N+](=O)[O-])cc1)N1CCCc2ccccc21,.,.,.,.,.,/,/
CNC[C@H]1OCCCC[C@@H](C)Oc2ccc(NC(=O)Nc3cccc4ccccc34)cc2C(=O)N([C@@H](C)CO)C[C@H]1C,.,/,/,-24.6,/,/,?
Cc1ccc(C(=O)OCC(=O)c2c[nH]c3ccccc23)cc1NC(=O)c1ccco1,.,.,.,-20.1,.,/,?
CCCC(=O)N1CCC2(CC1)CN(C(=O)Nc1ccc(F)cc1)[C@H](CO)c1c2c2ccc(OC)cc2n1C,/,/,/,.,/,/,/
Cc1noc(C)c1S(=O)(=O)Nc1ccc2c(c1)CC(=O)N([C@@H](C)CO)C[C@@H](C)[C@H](CN(C)CC1CCCCC1)O2,.,/,/,.,/,/,/
O=C(NCc1ccccc1)c1ccc(-c2ccccc2F)o1,.,.,.,-37.5,.,.,?
Cc1cc(NC(=O)c2sc(Nc3ccc(F)c(Cl)c3)nc2N)no1,.,.,.,-22.1,.,.,.
O=C(NCc1ccccc1)C(=O)Nc1nc(C23CC4CC(CC(C4)C2)C3)cs1,.,.,.,.,.,/,/
O=C(NCC[C@H]1CC[C@H](NC(=O)C2CCOCC2)[C@@H](CO)O1)c1ccc(F)cc1,.,/,/,.,/,/,/
O=C(Cc1c(F)cccc1Cl)N(Cc1ccccc1)c1ccccn1,.,.,.,-20.9,.,.,.
CO[C@@H]1CN(C)C(=O)c2cc(NC(=O)NC3CCCC3)ccc2OC[C@H](C)N(CC2CC2)C[C@H]1C,/,/,/,.,/,/,/
